Screening data from PubChem.
HPGD block = qHTS Assay for Inhibitors of HPGD (15-Hydroxyprostaglandin Dehydrogenase) | 15-hydroxyprostaglandin dehydrogenase [NAD(+)] (Homo sapiens), P15428 | purified HPGD, NADH fluorescence kinetic, PGE2 substrate | actives 4.3% (n = 150,000) | Potency, µM, without a hit: at the highest dose activity change, negative = inhibition, usual class: inhibitors; note: potency is the fitted concentration of half-maximal effect
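NADH formation kinetics: reaction with 30 uM PGE2 and 1 mM NAD+ (final), 20 nM enzyme, Tris-HCl pH 8 with Tween 20, after 15 min compound preincubation at room temperature. Fluorescence change, last versus first of five reads.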
PNC inhibitor = High Content Assay for Compounds that inhibit the Assembly of the Perinucleolar Compartment. PC3M PTB-GFP, PNC prevalence imaging, 16 h; stronger effect = lower value. activity change (PNC), negative = inhibition, % at 10 µM. actives 3.1% (n = 140,000). AID 2417, 2010;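 active = readout at or below -70, meaning at least 70% loss of cells showing the perinucleolar compartment, a nuclear body marking cancer cells; inconclusive = readout between -30 and a set limit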;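 note: plate controls were DMSO wells for no effect and camptothecin positive control wells for full effect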
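Compounds are pinned in duplicate onto adhered PC3M cells stably expressing GFP-tagged PTB and incubated 16 h at 37 C. Cells are then fixed, nuclei stained with Hoechst, and PNC-positive cells counted.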
ALDH1A1 block = qHTS Assay for Inhibitors of Aldehyde Dehydrogenase 1 (ALDH1A1). actives 7.3% (n = 220,000). Purified ALDH1A1, NADH fluorescence, propionaldehyde substrate. Potency, µM (titrated, usually from 75.3 µM), inactives show at the highest dose activity, negative = inhibition, actives largely listed as inhibitors. Aldehyde dehydrogenase 1A1 (Homo sapiens), P00352;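 note: potency is the fitted concentration of half-maximal effect; plate controls were no enzyme wells and a reference inhibitor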
Target sequence (P00352 whole entry, looked up): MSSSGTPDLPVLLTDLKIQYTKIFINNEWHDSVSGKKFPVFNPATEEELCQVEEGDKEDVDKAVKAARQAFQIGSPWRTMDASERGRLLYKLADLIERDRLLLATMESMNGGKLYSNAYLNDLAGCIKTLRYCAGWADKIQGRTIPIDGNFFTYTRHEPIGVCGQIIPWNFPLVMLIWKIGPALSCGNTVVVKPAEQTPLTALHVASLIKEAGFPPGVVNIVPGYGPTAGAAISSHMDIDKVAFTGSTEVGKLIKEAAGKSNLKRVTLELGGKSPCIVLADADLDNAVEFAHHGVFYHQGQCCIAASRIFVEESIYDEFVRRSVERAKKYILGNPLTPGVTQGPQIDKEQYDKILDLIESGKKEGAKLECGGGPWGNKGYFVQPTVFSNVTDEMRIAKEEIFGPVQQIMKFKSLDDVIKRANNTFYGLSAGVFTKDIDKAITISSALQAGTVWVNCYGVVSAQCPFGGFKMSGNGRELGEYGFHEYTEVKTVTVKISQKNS
An asterisk follows results filed as active; ? = inconclusive; . = no result shown; [ ] = remark or other dose. The list is not random: actives were taken first. Their share in the collection is about 11%. Unless noted, calls come from the whole dose curve; as a rule, active = well fitted inhibition curve with a large enough effect (not every such curve was filed as active); inconclusive = small, poorly fitted or top-dose-only effect, or another doubt; inactive = no such curve, though single readings can be large or run the other way. Unless noted, % is set by controls: 0 for no effect and ±100 for the full control effect.

SMILES | HPGD block | PNC inhibitor | ALDH1A1 block
O=C(c1cnn2c(C(F)(F)F)cc(-c3ccc4c(c3)OCO4)nc12)N1CCCCC1 | 2.8µM* | 12 | 2%
CN(N)C(=S)Nc1ccc(Cl)cc1 | . | . | -8%
Fc1ccc(C(c2nnnn2C2CCCC2)N2CCN(Cc3ccccc3)CC2)cc1 (configuration not stated) | . | 3 | ?
Cn1nc(C(=O)NC2CCCCC2)c2ccccc2c1=O | -9% | ? | ?
CCn1c(C(=O)N2CCC(C(=O)NCc3cccs3)CC2)cc2sccc21 | -4% | 33 | -8%
COc1ccc(NC(=O)C(c2ccccc2)N2CCN(c3ccccn3)CC2)cc1Cl (configuration not stated) | . | . | 8.9µM*
CC(C)C(C)(C)C(C)(C)C(C)(C)S | -2% | . | ?
COc1ccccc1CN1CC[C@@]2(CCCN(C(=O)c3ccncc3)C2)C1 | -2% | . | 6%
Cc1occc1C(=O)N/N=C/C1=C(N2CCOCC2)C(=C\c2ccc(Cl)cc2)/CC1 | -5% | -17 | ?
C=CCNC(=S)N1CCN(c2cccc(C(F)(F)F)c2)CC1 | -4% | -113* | 5%
OCC1(Cc2ccccc2)CCCN(Cc2ccc(-c3ccco3)cc2)C1 (configuration not stated) | . | . | 25µM*
Cc1cccc(NC(=S)NNc2ncc(C(F)(F)F)cc2Cl)c1 | -18% | 40 | 28µM*
CCn1c2ccccc2c2cc(/C=N/O)ccc21 | . | . | -1%
COc1ccc(Sc2ccc(/C=C3\C(=O)NN(c4ccccc4)C3=O)o2)cc1 | 16µM* | 39 | ?
CCOC(=O)CSc1nc2sc3c(c2c(=O)[nH]1)CCCC3 | 16µM* | -2 | 0%
COc1ccc(NC(=O)N2CCC(c3nc4ccccc4[nH]3)CC2)cc1 | . | . | -17%
Cc1ccc2nc(-c3ccccc3)nc(SC(C)C(=O)NCc3cccs3)c2c1 (configuration not stated) | -11% | 28 | 2%
CCCn1c(-c2ccc(F)cc2)nc2c(N3CCN(Cc4nc(OC)cc(OC)n4)CC3)nc(C)nc21 | -23% | . | -14%
CCCCCCCC/C=C\CCCCCCCC(=O)N[C@@H](CO)Cc1ccc(O)cc1 | -8% | . | -4%
O=C(O)[C@@H](c1ccccc1)[C@@H](C(=O)O)c1ccccc1 | -6% | . | -1%[13.5 µM]
COc1ccc(C(=O)NNC(=O)c2ccccc2[N+](=O)[O-])cc1 | 1% | -89* | 8%
CN1CCN(C(=O)C2=C[C@H](c3csc4ccccc34)C[C@H](OCCCCO)O2)CC1 | . | . | -10%
Cc1[nH]nc2c1C(c1ccco1)C(C#N)=C(N)O2 (configuration not stated) | . | . | 2%
O=C(COc1ccc(S(=O)(=O)N2CCCCC2)cc1)NCc1ccncc1 | -14% | -22 | 22µM*
C=CCN(CC=C)C(=S)Nc1ccc2nsnc2c1 | . | . | 11µM*
SMILES | HPGD block | PNC inhibitor | ALDH1A1 block
COc1ccc2nc(NC(=O)CSc3nc(C)cc(C)n3)sc2c1 | -8% | 32 | -3%
COc1ccc(-c2nnc3ccc(SCC(=O)NCc4ccco4)nn23)cc1OC | 14µM* | -5 | -50%
O=C(Nc1ccccc1N1CCOCC1)c1cccc([N+](=O)[O-])c1 | -9% | 3 | 5%
CCOc1ccc(OCCCCn2cnc3ccccc3c2=O)cc1 | . | . | 9%
O=S(=O)(c1ccc2c(c1)OCCO2)N1CCC(c2nc3ccc(Cl)cc3[nH]2)CC1 | -19% | -14 | ?
O=[N+]([O-])c1ccc2ncnc(Nc3ccc4c(c3)OCCO4)c2c1 | . | . | 0.35µM*
Cc1cc(Nc2ccccc2)n(-c2ccc(C(=O)O)cc2)n1 | . | . | 9%
CCC(C)N(C)Cc1cccc(C2(O)CCN(S(=O)(=O)c3ccc(F)c(C)c3)CC2)c1 (configuration not stated) | 0% | -113* | ?
CCc1cc[n+](-c2nc([O-])sc2C=O)cc1 | -10% | 0 | 0%
CCOc1ccccc1Nc1ccc(N)cc1S(=O)(=O)O | -10% | . | -6%[13.5 µM]
O=S(=O)(c1ccccc1F)N1CCN(C(=S)NCc2ccccc2)CC1 | . | . | 16µM*
Cc1nc(-n2ncc(C#N)c2N)c2c3c(sc2n1)CCC3 | -19% | 2 | 9%
